From PubChem
Compounds with a hit are over-represented: about 19% of the library has one in this group of screens.
TDP1 cell CPT: DT40-hTDP1 cell growth loss with CPT; chicken DT40 Tdp1-/-;hTDP1 cells + 20 nM CPT, ATP luminescence, 48 h; Potency, µM (doses to about 46.2 µM), for the others: at the highest dose activity change, negative = growth inhibition, hits mostly inhibitors; hit rate 12% among 420,000; further: potency means the concentration at half of the fitted maximal effect; nearly all actives have a fitted effect of over 55% in size
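Chicken DT40 Tdp1-/- cells stably complemented with human TDP1 were seeded at 400 cells/well in medium containing 20 nM camptothecin, exposed to pin-transferred compounds, and grown at 37 °C for at least 48 hr. Viability was read as ATP luminescence.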
Giardia killer: kills Giardia lamblia; activity change, % at 7.66 µM, hits read low; Giardia lamblia trophozoite viability; hit rate 0.15% among 340,000; AID 540267; in the data active means activity change below about -80%; inconclusive means between about -30% and that limit;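 further: parasites exposed to compound for two days anaerobically before the ATP read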
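Luminescent ATP signal served as the viability read-out, measured 15-30 min after adding ATP detection reagent to trophozoites that had been incubated with compounds for 48 hrs at 37 deg C anaerobically at 100 cells/well.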
DT40 TDP1 no CPT: qHTS for Inhibitors of human tyrosyl-DNA phosphodiesterase 1 (TDP1): qHTS in cells in absence of CPT; hit rate 15% among 420,000; AID 686978, 2013; DT40 Tdp1-/- hTDP1 cells, no CPT, ATP luminescence, 48 h; Potency, µM (doses to about 46.2 µM), for inactives: at the top dose activity change, negative = growth inhibition, most hits filed as inhibitors; further: potency means the concentration at half of the fitted maximal effect; nearly all actives have a fitted effect of over 55% in size
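Cells were dispensed at 400 per well, compounds added by pin tool, plates incubated ≥48 hr at 37 °C, then CellTiter-Glo added for 30 min at room temperature before luminescence reading. Line: DT40 Tdp1-/- complemented with hTDP1; camptothecin omitted.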
ELG1 repair inh: blocks ELG1-dependent DNA repair in HEK293T cells; HEK293T ELG1-luciferase reporter, luminescence, 16 h; DNA damage induced by 5-fluorouridine; Potency, µM (highest dose often 46.1 µM), for inactives: top-dose activity change, negative = inhibition, usual class: inhibitors; hit rate 2.3% among 330,000; further: potency means the concentration at half of the fitted maximal effect; nearly all actives have a fitted effect of over 55% in size
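HEK293T cells expressing luciferase-tagged ELG1 (2,000/well) received 5-Fluorouridine plus compound or DMSO for 16 hr at 37 °C. Luciferase was read by ONE-Glo luminescence after 30 min at room temperature.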
TDP1 block: TDP1 (human) enzyme inhibition; Q9NUW8; recombinant TDP1, AlphaScreen DNA substrate cleavage; Potency, µM (doses to about 130 µM), for inactives: at the top dose activity change, negative = inhibition, usual class: inhibitors; hit rate 0.28% among 350,000; AID 485290; further: potency means the concentration at half of the fitted maximal effect; nearly all actives have a fitted effect of over 40% in size
Target sequence (Q9NUW8 whole entry, looked up): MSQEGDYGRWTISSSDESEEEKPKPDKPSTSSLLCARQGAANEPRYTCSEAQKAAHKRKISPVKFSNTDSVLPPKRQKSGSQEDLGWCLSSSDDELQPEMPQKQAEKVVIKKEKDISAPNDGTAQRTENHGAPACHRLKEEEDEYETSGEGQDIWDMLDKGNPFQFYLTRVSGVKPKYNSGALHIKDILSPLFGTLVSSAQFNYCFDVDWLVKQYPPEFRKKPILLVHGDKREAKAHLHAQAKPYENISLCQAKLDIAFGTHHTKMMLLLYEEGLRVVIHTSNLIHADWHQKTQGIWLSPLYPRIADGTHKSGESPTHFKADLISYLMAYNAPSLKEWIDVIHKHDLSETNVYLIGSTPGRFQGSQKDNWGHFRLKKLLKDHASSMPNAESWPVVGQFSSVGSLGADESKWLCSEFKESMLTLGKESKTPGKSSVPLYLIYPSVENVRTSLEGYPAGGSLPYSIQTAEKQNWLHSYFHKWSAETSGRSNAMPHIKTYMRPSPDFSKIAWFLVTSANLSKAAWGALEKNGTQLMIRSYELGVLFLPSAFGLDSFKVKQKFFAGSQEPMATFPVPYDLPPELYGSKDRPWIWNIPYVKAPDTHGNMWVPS
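E. coli-derived human Tdp1, 1 nM final. Cpd preinc 15 min RT; substrate 15 nM final, 5 min RT; AS bead mix 10 ug/ml final, 10 min RT. Signal loss = tyrosine-FITC cleavage. No-enzyme wells = max signal.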
IL1B secr inh: blocks inflammasome-driven IL-1 beta release. THP-1 LPS/ATP IL-1B secretion, AlphaLISA, 16 h; hits give low values. activity change, % at 57.5 µM. hit rate 4.7% among 360,000. AID 743279; in the data active means activity change below about -50%; inconclusive means mostly about -30% to -49%
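Secreted IL-1B measured by AlphaLISA bead assay after 16 h compound exposure of THP-1 cells; compounds (final up to 57.5 uM) added 1 h before LPS (250 ng/mL) and ATP (1.25 mM) stimulation; lower signal means less secretion.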
Starred values were filed as active, the others as inactive; ? = inconclusive; . = not tested or not shown; [ ] = remark or other dose. Unless noted, the call rests on the fitted dose curve; in most records, active means well fitted curve in the direction sought with a large enough effect; inconclusive means small, poorly fitted or top-dose-only effect, or another doubt; inactive means no such curve, though single readings can be large; an effect the other way counts as inactive or inconclusive. On the % scale 0 is the no-effect control and ±100 the full control effect.

SMILES	TDP1 cell CPT	Giardia killer	DT40 TDP1 no CPT	ELG1 repair inh	TDP1 block	IL1B secr inh
CCOC(=O)CON1C(=O)C(C)(C)N(OCC(=O)OCC)C(=O)C1(C)C	-6%	0	-8%	-5%	3%	10
Cc1cc(C)cc(NC(=O)C(Nc2ccccc2)c2ccccc2)c1 (configuration not stated)	18µM*	-14	-27%	?	1%	-1
O=C(CS(=O)(=O)c1c[nH]c2ccccc12)N1CCCCCC1	2%	4	-13%	6%	2%	10
NC(CCc1ccccc1)c1csc(Nc2ccc(C(=O)NCCO)cc2)n1 (configuration not stated)	?	.	23µM*	.	.	-15
Cc1ccc(O)c(C2=Nc3ccccc3N=C(c3cccs3)C2)c1	?	7	16µM*	14%	?	-12
Cc1cc(Br)cc(C)c1OCC(=O)Nc1ccc(S(=O)(=O)Nc2ncccn2)cc1	?	.	-4%	.	0%	.
COc1cc2c(cc1OC)C(COc1ccc(C(C)C)cc1)N(C(=O)c1ccc(S(=O)(=O)N3CCCC3)cc1)CC2 (configuration not stated)	?	.	21µM*	.	8%	.
Cc1cccc2sc(N(CCCN(C)C)C(=O)c3sc4ccccc4c3Cl)nc12	16µM*	18	23µM*	-7%	3%	0
Cc1ccc(C)c(NC(=S)NCc2ccc3[nH]c4c(c3c2)CCCC4)c1	?	-6	?	?	11%	?
NC(=O)C1CCCN(CC(=O)Nc2ccccc2C(=O)NC2CC2)C1 (configuration not stated)	0%	-2	0%	15%	0%	13
CC(C)CN1C(=O)C(=O)N(CC(=O)c2ccc3c(c2)OCO3)C1=O	27%	9	-14%	?	0%[0.505 µM]	-6
Cc1cccc(N(C)c2ncnc3onc(-c4ccc(F)cc4)c23)c1C	?	20	16µM*	-29%	.	40
CC(C)CSc1oc(-c2ccco2)nc1S(=O)(=O)c1ccccc1	?	-10	26µM*	1%	.	?
Cc1ccc(S(=O)(=O)Nc2cc(Cl)ccc2-n2cncn2)cc1	1%	-9	5%	18%	0%	31
O=C(Nc1ccc2c(c1)OCO2)O[C@@H]1C[C@H]2CCC(=O)N3CC[C@@H](C1)[C@@H]23	?	2	?	?	.	-6
C=CCn1c(SCC(=O)Nc2cc3oc4ccccc4c3cc2OC)nnc1-c1cnccn1	?	-4	?	12µM*	6%	-11
COc1ccc2ccccc2c1C1NC(=O)c2ccccc2N1 (configuration not stated)	2.6µM*	6	3.7µM*	.	.	12
Cn1c(CNc2nc3ccccc3n2CCN2CCCCC2)nc2ccccc21	-24%	16	?	-19%	5%	-8
N#Cc1sc2nc(-c3ccccc3)cc(-c3ccco3)c2c1N	18µM*	-14	?	12%	-8%	-9
N#Cc1nc(N(c2ccccc2)c2ccccc2)nc(-n2cccc2)n1	7.1µM*	-21	3.5µM*	.	3%	.
O=C(Nc1ccc(F)cc1)C(c1ccncc1)N1CCN(CC(=O)N2CCCC2)CC1 (configuration not stated)	1%	.	-8%	.	.	-12
CC1CCC(NC(=O)c2ccc3c(c2)N(Cc2cccc(Cl)c2)C(=O)c2ccccc2S3=O)CC1 (configuration not stated)	-26%	.	-23%	.	2%	.
c1ccc(CSc2ccc3nnc(-c4ccccn4)n3n2)cc1	?	12	21µM*	-4%	5%	25
O=C(CNCc1ccccn1)Nc1ccc([N+](=O)[O-])cc1C(=O)Nc1ccccc1F	?	-6	?	23µM*	-4%	40
NS(=O)(=O)c1ccc(CCNC(=O)c2ccc(CS(=O)(=O)c3ccc(Br)cc3)o2)cc1	-13%	?	-12%	-12%	3%	-8
SMILES	TDP1 cell CPT	Giardia killer	DT40 TDP1 no CPT	ELG1 repair inh	TDP1 block	IL1B secr inh
Cc1ccc2nc(SCC(=O)Nc3cccc(S(=O)(=O)N(C)C)c3)[nH]c2c1	?	17	16µM*	?	3%	-21
O=C(CCl)N(C/C=C/c1ccccc1)c1ccc2c(c1)OCCO2	3.7µM*	16	6.5µM*	?	5%	-115*
Clc1ccc(CCNC(c2nnc(-c3ccccc3)o2)c2ccccc2Cl)cc1 (configuration not stated)	18µM*	.	23µM*	.	-2%	.
COc1ccc(-c2c[n+]3c4n2CCCCC4=C(c2ccc(Br)cc2)C3)cc1	6.5µM*	24	10µM*	?	14%	-98*
O=C1N[C@H](Cc2ccccc2)COC(=O)[C@H](Cc2ccc(F)cc2)C/C=C\C[C@H]1CC(=O)N(CCO)Cc1ccccc1	?	0	?	-11%	1%	-10
CCCCCNC(=O)C(c1cc2ccccc2o1)n1c(=O)c(-c2cc3ccccc3[nH]2)nc2ccccc21 (configuration not stated)	?	.	?	.	.	2
CC1=NN(C(=O)c2ccccc2C)C(O)(c2ccc(Cl)cc2)C1 (configuration not stated)	?	-16	?	-6%	.	11
CC(C)C(c1nnnn1Cc1ccc2c(c1)OCO2)N1CCN(c2ccccc2)CC1 (configuration not stated)	-15%	-12	21µM*	0%	-2%	17
Cc1ccc(C(=O)N2CCc3cc4c(cc3C2C)OCCCO4)cc1 (configuration not stated)	23µM*	-8	?	-5%	8%	-16
COC(=O)C1=C(C)N(CCc2cc(OC)c(OC)c(OC)c2)C(=O)N[C@H]1c1ccccc1	-22%	5	-24%	.	3%[21 µM]	15
CCOc1cccc2sc(N(CCCN(C)C)C(=O)c3ccc(S(=O)(=O)N(C)c4ccccc4)cc3)nc12	?	-5	?	-1%	8%	-16
CCOc1cc(CNc2ccc(O)cc2)cc(Cl)c1OCc1ccccc1	21µM*	.	16µM*	.	4%	.
Cc1ccc(S(=O)(=O)N2CCN(C(=O)c3cc(S(=O)(=O)N(C)C)ccc3N3CCCC3)CC2)cc1	-12%	27	-29%	6%	-1%	-16
CC(=O)Nc1cccc(NC(=O)c2cc3c(=O)n4cccc(C)c4nc3n2C)c1	-29%	.	?	.	1%	.
O=C(Nc1ccc2ccccc2c1)C(c1ccccc1)n1c(=O)c(-c2cc3ccccc3[nH]2)nc2ccccc21 (configuration not stated)	?	.	16µM*	.	.	67
COc1ccc(CCNC(=O)N[C@@H](Cc2ccccc2)C(=O)O)cc1	7%	6	0%	1%	.	9
O=C(Nc1ccccc1N1CCCCC1)c1ccc(-c2ccc(Cl)cc2)o1	3.3µM*	2	4.1µM*	1%	-3%	26
CCc1ccc2c(c1)NC(c1ccc(OC)cc1)=NC(c1ccncc1)=N2	?	.	?	.	9%	.
Cc1ccc(-n2ncc(Cl)c2C(=O)NC2CC2)cc1	?	-5	-24%	?	.	23
